# Source: PubChem
# PI4K2A inh = PI4K2A (human) kinase inhibition; Q9BTU6; purified PI4K2A, ADP-Glo luminescence, 1 h; active compounds read low; activity change, negative = inhibition, % at 76.9 µM; 420,000 tested, 0.13% active; AID 1346378; in the data active = activity change below about -50%; inconclusive = mostly about -30% to -49%
#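 Compounds are screened against recombinant PI4K2A using PI as substrate and ATP, the latter dispensed at 300 microM. Reactions run one hour at ambient temperature before ADP-Glo detection; full inhibition defined by wells lacking enzyme.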
# PLK1 PBD block = PLK1 (human) polo-box domain binding inhibition; Potency, µM, most hits filed as inhibitors; P53350; 360,000 tested, 2.8% active; Plk1 PBD binding of FITC phosphopeptide, fluorescence polarization; also: series mostly up to about 57 µM; nearly all actives have a fitted effect of over 65% in size
# GLS inh = blocks human kidney-isoform glutaminase activity. GLS enzymatic activity, qHTS titration. AID 624170. Potency, µM (titrated, usually from 45.5 µM), most hits filed as inhibitors. 410,000 tested, 0.21% active. O94925
#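 Coupled fluorescence readout: glutamate oxidase/HRP/Amplex Red detect glutamate formed by hKGA from L-glutamine (1 mM solution added). Buffer 45 mM KH2PO4 pH 8.2, 0.02% Tween-20; reads at t0 and 30 min RT.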
# VDR inhibitor = blocks the human vitamin D receptor; P11473; VDR-SRC2-3 peptide fluorescence polarization, 2 h; Potency, µM, most hits filed as inhibitors; 400,000 tested, 0.93% active
#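 Fluorescence polarization assay of small-molecule disruption of VDR binding to coregulator peptide SRC2-3. Compounds and controls pin-transferred, then read after 2 h incubation at ambient room temperature.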
# KAT2A inh = blocks human GCN5L2 histone acetyltransferase. Potency, µM (series often up to 58.9 µM), usual class: inhibitors. Q92830. 390,000 tested, 0.21% active. GCN5L2 HAT assay, ThioGlo1 CoA-SH fluorescence
# Target sequence (Q92830 whole entry, looked up): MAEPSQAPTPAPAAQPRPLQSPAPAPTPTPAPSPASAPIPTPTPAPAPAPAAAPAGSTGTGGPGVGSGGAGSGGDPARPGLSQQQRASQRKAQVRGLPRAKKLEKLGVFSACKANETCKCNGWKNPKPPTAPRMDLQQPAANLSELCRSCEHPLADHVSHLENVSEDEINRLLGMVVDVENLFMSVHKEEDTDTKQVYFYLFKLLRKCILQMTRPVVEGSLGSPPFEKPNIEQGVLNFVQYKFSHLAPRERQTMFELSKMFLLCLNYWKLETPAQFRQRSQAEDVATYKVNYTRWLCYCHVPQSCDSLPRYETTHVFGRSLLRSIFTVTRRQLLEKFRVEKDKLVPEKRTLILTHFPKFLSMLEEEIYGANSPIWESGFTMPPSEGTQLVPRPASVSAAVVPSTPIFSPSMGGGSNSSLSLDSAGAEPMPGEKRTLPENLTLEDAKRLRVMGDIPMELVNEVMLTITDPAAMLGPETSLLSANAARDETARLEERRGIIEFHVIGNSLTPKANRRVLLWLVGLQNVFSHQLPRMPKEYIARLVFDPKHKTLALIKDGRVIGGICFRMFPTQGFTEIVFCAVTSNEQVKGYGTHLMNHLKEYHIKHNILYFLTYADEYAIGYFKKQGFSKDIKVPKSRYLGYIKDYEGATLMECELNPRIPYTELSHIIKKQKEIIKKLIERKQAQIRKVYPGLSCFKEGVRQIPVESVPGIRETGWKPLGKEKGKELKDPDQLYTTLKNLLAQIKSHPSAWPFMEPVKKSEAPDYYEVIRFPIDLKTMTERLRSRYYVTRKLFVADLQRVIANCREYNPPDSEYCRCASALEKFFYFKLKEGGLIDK
#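 GCN5L2 (20nM final) in 50mM HEPES, 0.1mM EDTA pH 7.5, 0.01% Tween-20 was preincubated 15 min at room temperature with compound, then given ThioGlo1 (50uM), H3(1-25) peptide (75uM) and acetyl-CoA (70uM); CoA-thiol fluorescence (Ex340/Em540) was read at 0 and 20 min.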
# TbPYK confirm = Trypanosoma brucei pyruvate kinase inhibition, cherry-pick confirmation | 890 tested, 67% active | recombinant TbPYK, Kinase-Glo ATP luminescence | Potency, µM (titrated, usually from 76.9 µM), most hits filed as inhibitors | shares compounds with PLK1 PBD block; also: nearly all actives have a fitted effect of over 70% in size
# TbPYK orthogonal = orthogonal confirmation of Trypanosoma brucei pyruvate kinase inhibitors; shares compounds with PLK1 PBD block; recombinant TbPYK, ADP-Glo luminescence, 60 min; Potency, µM (titrated, usually from 76.9 µM), most hits filed as inhibitors; 890 tested, 62% active; AID 720584; also: nearly all actives have a fitted effect of over 75% in size
# Hits are given with their value; n = inactive; u = inconclusive; x = not tested or not shown. Most compounds without a hit are left out; they make up all but 3.1% or so of the library. Unless noted, calls follow the shape of the dose curve; as a rule, active = well fitted curve in the direction sought with a large enough effect; inconclusive = small, poorly fitted or top-dose-only effect, or another doubt; inactive = no such curve, though single readings can be large; an effect the other way counts as inactive or inconclusive.
SMILES,PI4K2A inh,PLK1 PBD block,GLS inh,VDR inhibitor,KAT2A inh,TbPYK confirm,TbPYK orthogonal
CC[C@H](C)[C@H](NC(=O)[C@H](CCC(=O)O)NC(=O)CNC(=O)[C@H](CCCCN)NC(=O)[C@H](CCC(=O)O)NC(=O)[C@H](CCSC)NC(=O)[C@H](CCSC)NC(=O)[C@H](CCSC)NC(=O)[C@H](CCC(=O)O)NC(=O)CNC(=O)[C@H](CO)NC(=O)[C@H](CO)NC(=O)[C@H](CO)NC(=O)[C@@H](N)CC(N)=O)C(=O)N[C@@H](CCCCN)C(=O)O,x,x,x,n,n,x,x
Cc1ccc(/C=C/C(=O)NCc2ccc3c(c2)OCO3)o1,n,u,u,n,n,11µM,14µM
COC(=O)[C@@H](C)NC(=O)C(Cc1ccc2c(c1)OCO2)NC(C)=O (some centres undefined),n,x,x,x,x,x,x
Cc1onc(-c2ccccc2Cl)c1C(=O)N1CCCc2ccccc21,n,n,n,n,n,7.9µM,8.9µM
C[C@@H]1O[C@@H](O[C@@H]2[C@@H](O)[C@H](OCCc3ccc(O)c(O)c3)O[C@H](CO)[C@H]2OC(=O)/C=C/c2ccc(O)c(O)c2)[C@H](O)[C@H](O)[C@H]1O,n,n,u,n,n,32µM,u
Cc1ccc(S(=O)(=O)C=CS(=O)(=O)c2ccc(C)cc2)cc1,n,2.7µM,n,x,x,n,u
N#Cc1cc(-c2ccccc2)nn1-c1ccccc1,n,6µM,n,u,u,2.5µM,3.2µM
Cc1ccc(NC(=O)C2CC3CCC2C3)c(C)c1 (centres undefined),n,x,x,x,x,x,x
CCOc1ccc(S(=O)(=O)N(C(=O)c2ccco2)c2cc3sc(=O)oc3c3ccccc23)cc1,n,u,n,32µM,u,u,u
Oc1ccc(/C=N/Nc2nccnc2Cl)c(O)c1,-67,n,n,n,n,u,n
C[C@@H]1CCN(C2CC2)S(=O)(=O)c2c(cccc2N2CC[C@H](O)C2)O1,n,x,x,x,x,x,x
COc1ccc(NC2c3ccccc3C(=O)N2Cc2ccco2)cc1OC (centres undefined),n,n,n,n,n,x,x
COc1ccc2nc(NC(=O)c3nc(S(=O)(=O)Cc4ccccc4)ncc3Cl)sc2c1,n,x,n,n,n,x,x
COc1cc(NC(=O)C2CCCN(S(=O)(=O)c3cccc4cccnc34)C2)cc(OC)c1 (centres undefined),n,x,x,x,x,x,x
CC(C)c1nnc2n1N=C(c1ccc(Cl)cc1)CS2,n,n,n,n,n,x,x
O=C(CN1CCN(c2ccc(O)cc2)CC1)Nc1ccccc1C(=O)NCCc1ccccc1,n,n,n,n,u,2.5µM,5µM
O=S(=O)(c1cccc(Cl)c1)N1CCN(c2nc(-c3cccs3)nc3ccccc23)CC1,x,x,x,n,x,x,x
CC(=O)C1=CCC(c2ccccc2)N(Cc2ccccc2)C1 (centres undefined),n,n,x,x,x,x,x
COc1ccc(-n2c(Cc3cccs3)nnc2SCC(=O)Nc2cccc3ccccc23)cc1,n,x,x,x,x,x,x
CCCCC/C=C\C/C=C\C/C=C\C/C=C\CCCCCC(=O)NCCc1ccc(O)c(O)c1,x,x,x,n,x,x,x
CCCS(=O)(=O)c1cscc1NC(=O)c1c(-c2c(F)cccc2Cl)noc1C,n,n,n,n,n,13µM,14µM
COc1ccc(CCNC(=O)c2ccc3c(c2)CCN3S(C)(=O)=O)cc1,n,x,n,n,n,x,x
COc1cccc(NC(=O)CCC2CCN(C(=O)c3cncs3)CC2)c1,n,n,n,u,n,20µM,u
S=c1[nH]nc(-c2cccnc2)n1/N=C/c1ccccc1,n,n,n,n,n,x,x
COC(=O)C[C@@H]1CC[C@@H]2[C@H](COc3ccc(NC(=O)Nc4c(C)noc4C)cc3C(=O)N2C)O1,n,x,x,x,x,x,x
SMILES,PI4K2A inh,PLK1 PBD block,GLS inh,VDR inhibitor,KAT2A inh,TbPYK confirm,TbPYK orthogonal
CC(=O)OC1CCC2(C)C(=CCC3C2CCC2(C)C(C(C)=O)CCC32)C1 (centres undefined),x,x,n,x,x,x,x
COC(=O)/C=c1\sc2ncnn2c1=O,n,u,n,n,n,28µM,28µM
CC(C)n1c(=O)[nH][nH]c1=S,n,11µM,u,50µM,14µM,1µM,2.5µM
COc1ccc(N2C(=O)/C(=C/N(C)C)NC2=S)cc1,n,n,u,n,n,5.6µM,13µM
CC(=O)/C(=N\Nc1ccc(C)cc1)Sc1nncn1C,n,n,n,n,n,4.5µM,13µM
Oc1ccc(N2CCN(C(c3cccs3)c3nnnn3CCc3ccccc3)CC2)cc1 (centres undefined),n,n,n,n,n,4.5µM,22µM
CCOc1ccc(C(=S)N2CCN(C)CC2)cc1,n,13µM,n,u,n,13µM,4.5µM
O=C(OC12CCCN(C1)/C(=C/c1ccc(Cl)cc1)C2)c1cccc(F)c1 (centres undefined),n,x,x,x,x,x,x
Cc1nn(-c2ccccc2)c2nc(C3CC3)cc(C(=O)Nc3ccc(F)cc3)c12,n,x,n,n,n,x,x
O=C(O)CC(C(=O)O)N1C(=O)/C(=C/C=C/c2ccco2)SC1=S (centres undefined),u,2.4µM,2.8µM,n,n,u,u
C=C(C)C1CCC(C)C(OC(C)=O)C1 (centres undefined),x,x,x,n,n,x,x
CC(=O)OCC(NC(=O)C(C)NC(=O)OC(C)(C)C)C1OC(n2ccc(=O)[nH]c2=O)C(OC(C)=O)C1OC(C)=O (centres undefined),x,x,x,n,x,x,x
Cc1ccc(NC2=C(NC(=O)c3ccccc3)C(=O)c3ccccc3C2=O)cc1Cl,n,27µM,n,n,n,u,u
COC(=O)[C@]12C[C@H](CC(=O)NCCCCc3ccccc3)C(=O)N(Cc3ccc(Cl)cc3Cl)C1=C[C@H](C(C)(C)C)O[C@@H]2C,n,x,x,x,x,x,x
CCOc1cc(C=NNC(=O)N(c2ccccc2)c2ccccc2)ccc1O,n,n,n,x,x,x,x
Cc1ccc(N2C(=O)c3cccc4c(C(=O)O)ccc(c34)C2=O)cc1,x,n,x,x,n,x,x
COc1ccccc1N=c1oc2cc(O)ccc2cc1C(=O)NCC1CCCO1 (centres undefined),n,n,n,n,n,x,x
Nc1ccc(-c2ccc(N)c([N+](=O)[O-])c2)cc1[N+](=O)[O-],n,n,n,n,n,x,x
Cn1c(=O)n(C)c2cc(NS(=O)(=O)c3ccc(Br)cc3)c(NCc3ccccc3)cc21,n,x,n,n,n,x,x
c1ccc(Cc2nn3c(C4COc5ccccc5O4)nnc3s2)cc1 (centres undefined),n,21µM,u,n,u,u,u
COC(=O)c1cc(-c2ccc(C)o2)nc2ccccc12,n,15µM,n,79µM,u,u,u
Nc1sc2c(c1C(=O)NC1CCS(=O)(=O)C1)CCCC2 (centres undefined),n,27µM,n,u,n,14µM,16µM
Cn1ncc(Br)c1C(=O)NC(=S)N1CCN(c2ccccn2)CC1,n,n,n,n,n,28µM,32µM
O=C(N[C@@H]1C[C@@H]2O[C@@H](CO)CC[C@@H]2O[C@@H]1CCc1ccc(-c2cccnc2)cc1)c1cccc(F)c1,n,x,x,x,x,x,x
CNC(=O)c1cnn(-c2nc(N)c3ncn([C@@H]4O[C@H](CO)[C@@H](O)[C@H]4O)c3n2)c1,n,x,x,x,x,x,x
CN(C)c1cc(-c2cccc(NS(C)(=O)=O)c2)ncn1,x,x,x,u,n,x,x
S=C1SCN(Cc2ccccc2)CN1Cc1ccco1,n,12µM,n,x,x,u,u
O=P(c1ccccc1)(c1ccccc1)c1ccccc1C(Br)Br,n,n,n,x,x,22µM,32µM
